Measured values published in the supplement of paper PMC10849652.
Targets with a hit are over-represented here; the source holds about 8,800 in all. About 0.5% of all pairs of compound and target were hits.

These targets were tested with CC1=C(SC2=C1C(=N[C@H](C3=NN=C(N32)C)CC(=O)N)C4=CC=C(C=C4)Cl)C (assay: log2 fold change, soluble protein after heating vs DMSO (PISA); higher = thermal stabilisation; K562 lysate, 10 uM; active = over 0.2 and 3.5 SD of the protein, either way, in both replicates (recomputed)).
How it was run: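 Thermal stability, expressed as log-two fold change relative to solvent controls, is given from duplicates. Crude K562 extract in PBS pH 7.4 with 1 mM MgCl2, at 1 mg/mL protein, was treated with 10 μM compound for 30 min and heated in aliquots for 3 min across 48°C-58°C. After pooling, adjustment to 0.5% NP-40 at 4°C and centrifugation at 21,000xg for 90 min, supernatant protein was measured by TMTpro 16plex LC-MS/MS with channel sums equalised.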

Chain of UniProt Q8NF50 (Q8NF50 whole entry, looked up): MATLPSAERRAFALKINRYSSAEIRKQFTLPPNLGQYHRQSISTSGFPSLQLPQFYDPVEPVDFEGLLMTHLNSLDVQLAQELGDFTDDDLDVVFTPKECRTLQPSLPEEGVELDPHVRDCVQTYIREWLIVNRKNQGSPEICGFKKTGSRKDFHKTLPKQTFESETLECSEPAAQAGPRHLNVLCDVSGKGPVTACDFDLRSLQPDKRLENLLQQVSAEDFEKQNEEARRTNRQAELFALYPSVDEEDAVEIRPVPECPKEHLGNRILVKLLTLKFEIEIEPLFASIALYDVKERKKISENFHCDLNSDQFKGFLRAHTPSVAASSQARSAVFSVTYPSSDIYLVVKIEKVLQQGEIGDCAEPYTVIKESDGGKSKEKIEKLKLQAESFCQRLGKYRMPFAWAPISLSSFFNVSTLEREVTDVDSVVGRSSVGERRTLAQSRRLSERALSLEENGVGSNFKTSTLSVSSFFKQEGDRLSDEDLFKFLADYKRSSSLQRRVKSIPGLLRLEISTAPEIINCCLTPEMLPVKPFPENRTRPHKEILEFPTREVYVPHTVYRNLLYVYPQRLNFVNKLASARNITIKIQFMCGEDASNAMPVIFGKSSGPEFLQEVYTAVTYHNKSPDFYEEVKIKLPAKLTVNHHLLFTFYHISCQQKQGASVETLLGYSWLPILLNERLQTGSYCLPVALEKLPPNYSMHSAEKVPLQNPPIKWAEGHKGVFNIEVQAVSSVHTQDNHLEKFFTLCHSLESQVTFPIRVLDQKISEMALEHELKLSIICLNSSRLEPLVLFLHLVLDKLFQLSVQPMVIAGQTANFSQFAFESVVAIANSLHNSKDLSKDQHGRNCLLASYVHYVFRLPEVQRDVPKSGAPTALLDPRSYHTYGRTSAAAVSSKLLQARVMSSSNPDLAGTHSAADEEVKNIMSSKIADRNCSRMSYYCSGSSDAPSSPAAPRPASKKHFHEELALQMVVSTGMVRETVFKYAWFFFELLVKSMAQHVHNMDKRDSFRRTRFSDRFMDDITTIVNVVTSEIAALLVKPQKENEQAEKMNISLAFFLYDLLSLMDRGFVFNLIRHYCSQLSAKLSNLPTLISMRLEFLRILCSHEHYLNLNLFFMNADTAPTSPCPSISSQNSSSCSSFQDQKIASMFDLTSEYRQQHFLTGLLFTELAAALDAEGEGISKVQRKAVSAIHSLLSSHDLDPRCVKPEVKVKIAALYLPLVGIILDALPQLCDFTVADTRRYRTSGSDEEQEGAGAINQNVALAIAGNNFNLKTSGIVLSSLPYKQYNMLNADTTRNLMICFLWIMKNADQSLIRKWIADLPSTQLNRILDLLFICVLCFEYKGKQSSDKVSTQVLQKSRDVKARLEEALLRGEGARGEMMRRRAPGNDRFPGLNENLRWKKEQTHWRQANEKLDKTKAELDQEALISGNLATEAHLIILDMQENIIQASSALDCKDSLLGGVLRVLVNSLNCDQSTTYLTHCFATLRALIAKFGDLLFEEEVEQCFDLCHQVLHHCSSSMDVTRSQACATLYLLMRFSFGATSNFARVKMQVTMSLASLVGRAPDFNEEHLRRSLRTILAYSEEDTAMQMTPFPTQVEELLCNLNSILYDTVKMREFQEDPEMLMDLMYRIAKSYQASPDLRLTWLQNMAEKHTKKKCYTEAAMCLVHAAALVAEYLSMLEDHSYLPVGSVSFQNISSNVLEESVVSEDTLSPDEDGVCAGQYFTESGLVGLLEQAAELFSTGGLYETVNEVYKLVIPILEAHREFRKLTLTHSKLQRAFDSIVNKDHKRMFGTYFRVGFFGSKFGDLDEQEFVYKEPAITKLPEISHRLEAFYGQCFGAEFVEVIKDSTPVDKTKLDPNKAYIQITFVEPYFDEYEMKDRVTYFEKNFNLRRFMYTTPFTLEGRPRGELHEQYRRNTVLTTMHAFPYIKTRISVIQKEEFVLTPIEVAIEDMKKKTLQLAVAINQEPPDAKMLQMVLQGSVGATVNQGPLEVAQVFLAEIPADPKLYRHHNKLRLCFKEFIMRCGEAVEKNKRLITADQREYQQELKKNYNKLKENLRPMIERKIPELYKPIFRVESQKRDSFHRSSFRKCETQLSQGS
Chain of UniProt P31146 (P31146 whole entry, looked up): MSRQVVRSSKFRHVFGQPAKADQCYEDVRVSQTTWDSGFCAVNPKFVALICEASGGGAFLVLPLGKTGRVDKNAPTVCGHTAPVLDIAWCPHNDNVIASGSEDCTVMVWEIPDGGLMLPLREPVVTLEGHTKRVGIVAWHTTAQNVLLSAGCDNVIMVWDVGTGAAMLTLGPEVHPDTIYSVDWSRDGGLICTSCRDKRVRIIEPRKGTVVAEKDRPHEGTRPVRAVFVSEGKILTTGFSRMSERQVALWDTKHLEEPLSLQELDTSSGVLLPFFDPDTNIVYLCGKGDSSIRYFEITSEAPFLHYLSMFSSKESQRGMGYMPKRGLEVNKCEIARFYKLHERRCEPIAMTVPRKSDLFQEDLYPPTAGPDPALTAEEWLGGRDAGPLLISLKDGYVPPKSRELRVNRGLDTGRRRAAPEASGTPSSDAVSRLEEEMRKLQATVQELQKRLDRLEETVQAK
Chain of UniProt Q15398 (Q15398 whole entry, looked up): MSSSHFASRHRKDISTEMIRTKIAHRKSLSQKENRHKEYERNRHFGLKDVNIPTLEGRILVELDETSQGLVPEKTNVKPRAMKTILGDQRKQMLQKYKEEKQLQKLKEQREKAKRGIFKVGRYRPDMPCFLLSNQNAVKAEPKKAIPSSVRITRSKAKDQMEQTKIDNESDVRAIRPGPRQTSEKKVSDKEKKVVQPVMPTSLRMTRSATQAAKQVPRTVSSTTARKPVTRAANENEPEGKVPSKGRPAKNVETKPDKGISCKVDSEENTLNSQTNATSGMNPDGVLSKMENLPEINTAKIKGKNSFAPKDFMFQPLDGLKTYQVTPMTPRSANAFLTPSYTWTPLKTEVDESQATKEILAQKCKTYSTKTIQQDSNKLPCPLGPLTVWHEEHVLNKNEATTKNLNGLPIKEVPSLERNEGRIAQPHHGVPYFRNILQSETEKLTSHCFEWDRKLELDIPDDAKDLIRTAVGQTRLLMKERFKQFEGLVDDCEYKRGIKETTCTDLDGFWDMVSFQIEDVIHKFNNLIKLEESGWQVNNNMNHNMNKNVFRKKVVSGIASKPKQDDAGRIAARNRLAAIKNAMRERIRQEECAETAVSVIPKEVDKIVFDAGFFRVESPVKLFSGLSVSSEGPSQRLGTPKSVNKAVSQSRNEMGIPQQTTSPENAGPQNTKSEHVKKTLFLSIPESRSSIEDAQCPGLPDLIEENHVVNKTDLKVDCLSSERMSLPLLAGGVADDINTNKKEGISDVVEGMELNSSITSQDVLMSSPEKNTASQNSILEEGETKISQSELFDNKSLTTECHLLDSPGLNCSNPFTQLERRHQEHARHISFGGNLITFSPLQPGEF
Chain of UniProt Q9H5X1 (Q9H5X1 whole entry, looked up): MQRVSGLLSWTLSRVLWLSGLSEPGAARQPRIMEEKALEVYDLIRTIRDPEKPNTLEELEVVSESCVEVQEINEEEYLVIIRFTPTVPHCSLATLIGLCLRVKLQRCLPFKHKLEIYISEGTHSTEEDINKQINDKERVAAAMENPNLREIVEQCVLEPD
Chain of UniProt Q8IWV2 (Q8IWV2 whole entry, looked up): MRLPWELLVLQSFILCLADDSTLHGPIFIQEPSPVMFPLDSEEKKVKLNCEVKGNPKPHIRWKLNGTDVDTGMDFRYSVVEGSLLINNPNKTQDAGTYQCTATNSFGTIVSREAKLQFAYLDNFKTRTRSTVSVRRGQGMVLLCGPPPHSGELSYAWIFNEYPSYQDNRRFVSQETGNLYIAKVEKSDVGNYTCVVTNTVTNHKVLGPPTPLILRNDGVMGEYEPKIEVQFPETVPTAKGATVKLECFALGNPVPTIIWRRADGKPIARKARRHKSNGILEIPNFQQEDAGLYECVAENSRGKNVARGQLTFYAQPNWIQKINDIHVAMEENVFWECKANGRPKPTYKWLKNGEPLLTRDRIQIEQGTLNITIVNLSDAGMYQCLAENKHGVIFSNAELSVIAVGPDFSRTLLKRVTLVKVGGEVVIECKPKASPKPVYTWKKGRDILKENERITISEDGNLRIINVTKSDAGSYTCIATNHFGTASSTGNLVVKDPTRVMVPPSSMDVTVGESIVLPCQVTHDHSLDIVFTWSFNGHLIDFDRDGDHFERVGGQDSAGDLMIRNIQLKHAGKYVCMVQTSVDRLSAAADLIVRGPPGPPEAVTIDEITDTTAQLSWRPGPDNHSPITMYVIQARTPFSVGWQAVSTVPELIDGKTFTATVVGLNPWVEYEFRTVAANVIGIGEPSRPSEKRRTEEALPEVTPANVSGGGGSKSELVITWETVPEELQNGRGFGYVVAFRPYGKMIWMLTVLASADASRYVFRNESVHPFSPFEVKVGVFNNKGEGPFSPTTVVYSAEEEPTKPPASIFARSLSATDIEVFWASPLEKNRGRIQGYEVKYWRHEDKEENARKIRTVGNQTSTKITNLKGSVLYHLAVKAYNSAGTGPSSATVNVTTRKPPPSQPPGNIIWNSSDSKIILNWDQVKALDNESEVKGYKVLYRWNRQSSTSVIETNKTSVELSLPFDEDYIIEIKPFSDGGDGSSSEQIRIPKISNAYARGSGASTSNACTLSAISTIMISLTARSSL
Chain of UniProt P19784 (P19784 whole entry, looked up): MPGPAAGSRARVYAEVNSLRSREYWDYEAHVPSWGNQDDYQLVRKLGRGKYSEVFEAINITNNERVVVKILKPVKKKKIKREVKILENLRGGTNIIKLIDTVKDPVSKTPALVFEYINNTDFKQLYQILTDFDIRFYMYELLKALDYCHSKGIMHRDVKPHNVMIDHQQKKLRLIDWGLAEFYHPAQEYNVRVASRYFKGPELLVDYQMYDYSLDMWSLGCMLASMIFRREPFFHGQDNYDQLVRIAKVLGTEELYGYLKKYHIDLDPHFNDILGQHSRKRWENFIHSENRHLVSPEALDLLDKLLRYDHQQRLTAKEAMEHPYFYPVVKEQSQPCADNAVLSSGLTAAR
Chain of UniProt Q5RI15 (Q5RI15 whole entry, looked up): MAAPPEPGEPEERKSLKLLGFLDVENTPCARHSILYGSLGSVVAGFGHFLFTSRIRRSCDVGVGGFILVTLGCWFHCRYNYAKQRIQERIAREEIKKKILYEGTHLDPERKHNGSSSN

Target | log2 fold change
COX20 isoform 2 (UniProt Q5RI15) | -0.047 (inactive)
CTNNBL1 (UniProt Q8WYA6) | 0 (inactive)
CYP24A1 (UniProt Q07973) | 0.142 (inactive)
DLGAP5 (UniProt Q15398) | -0.006 (inactive)
DOCK8 (UniProt Q8NF50) | -0.004 (inactive)
DBF4 (UniProt Q9UBU7) | 0.002 (inactive)
CORO1A (UniProt P31146) | 0.021 (inactive)
CLASP1 (UniProt Q7Z460) | 0.011 (inactive)
DFFB (UniProt O76075) | -0.057 (inactive)
CLPTM1L (UniProt Q96KA5) | 0.039 (inactive)
COL6A5 (UniProt A8TX70) | 0.052 (inactive)
CLP1 (UniProt Q92989) | -0.002 (inactive)
DHCR7 (UniProt Q9UBM7) | 0.028 (inactive)
COG3 (UniProt Q96JB2) | -0.015 (inactive)
CNTN4 (UniProt Q8IWV2) | 0.073 (inactive)
CIAO2A (UniProt Q9H5X1) | 0.062 (inactive)
DAZAP1 (UniProt Q96EP5) | -0.046 (inactive)
CSNK2A2 (UniProt P19784) | -0.033 (inactive)
DCP1A (UniProt Q9NPI6) | -0.031 (inactive)
CLIC2 (UniProt O15247) | 0.033 (inactive)
CSTB (UniProt P04080) | -0.018 (inactive)
CSNK1D (UniProt P48730) | 0.014 (inactive)
CKAP2 (UniProt Q8WWK9) | 0.066 (inactive)
